Assay results: PubChem BioAssay (NCI)
Compounds without any hit were thinned out: in the full panel of roughly 83,000, 20% have a hit.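 Cells were grown in 96-well plates and exposed to the test compound at a single concentration for 48 hours; results are reported as percent growth, with values below 10 considered active.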 Calls of active or inactive are those of the source.

Tested on: HCT-116 colon
Test: NCI-60 one-dose screen, 48 h (100 = growth as untreated, 0 = no growth, -100 = all killed)
Settings: 10 µM unless noted
Procedure: Growth inhibition of the HCT-116 human tumor cell line is measured as a screen for anti-cancer activity. Cells are grown in 96 well plates and exposed to the test compound for 48 hours. Compounds are tested at a single concentration, which is 10^-5 M for most compounds. The reported endpoint is percent growth (GI% or GIPRCNT), where numbers from 0 - 100% represent growth inhibition, and numbers from -100% - 0 represent cell death. For example, a value of 40 represents 60% growth inhibition. A value of 0 means no net growth occurred over the course of the experiment. A value of -40 indicates 40% of cells at the beginning of the experiment died by the end of the experiment. A value of -100 means all cells are dead at the end of the experiment.
NCI-60 Human Tumor Cell Lines Screen was performed using the standard one-dose NCI protocol, which is described in more detail at https://dtp.cancer.gov/discovery_development/nci-60/default.htm.
Compounds with GIPRCNT values below 10 were considered active. Activity score was based on GIPRCNT using the following formula: […]
Score is 0 for GIPRCNT values of 100 or above, 50 for GIPRCNT values of 0, and 100 for GIPRCNT values of -100.

| SMILES | growth |
| --- | --- |
| COc1ccc(N2C(=O)/C(=C/C(Cl)=C/c3ccc([N+](=O)[O-])cc3)SC2=S)cc1 | -60.4% (active) |
| Cc1ccc(OCCOCCOCCOCCOc2ccc(C)n(O)c2=S)c(=S)n1O | 14.3% (inactive) |
| CC(C)=CCC[C@](C)(O)C1CC[C@]2(C)[C@@H]1CC[C@@H]1[C@@]3(C)CC/C(=N\OCCC#N)C(C)(C)[C@@H]3CC[C@]12C (stereo not given in full) | 66.2% (inactive) |
| CN1CCN(CC(=O)N(C)c2ccc(N=C(c3ccccc3)c3c(O)[nH]c4ccc([N+](=O)[O-])cc34)cc2)CC1 | 24% (inactive) |
| CC/C(=C(/c1ccc(Cl)cc1)c1ccc(OCCCN(C)C)cc1)c1ccc(OC)cc1 | 46.6% (inactive) |
| C=C(C)Cn1c(SCC(=O)c2cccs2)nc2sc3c(c2c1=O)CCCC3 | 29.3% (inactive) |
| C=CCNc1nc(O)c(/C=C2\C=Nc3ncccc32)s1 | 6.31% (active) |
| O=C1NCCN1/N=C/c1c(Cl)n(Cc2ccc(Cl)cc2)c2ccccc12 | 89.5% (inactive) |
| C=CCn1c(SCC(=O)Nc2ccc(C(=O)/C=C/c3cc(OC)c(OC)c(OC)c3)cc2)nnc1-c1cc(-c2ccc(S(N)(=O)=O)cc2)nc2ccccc12 | 17.2% (inactive) |
| COc1cc(-c2ccc(-c3ccc(C(=N)N)s3)s2)cc(OC)c1OC | -21.5% (active) |
| CC1=C(C(=O)c2ccccc2)C(c2ccc3c(c2)OCO3)NC(=S)N1 (stereo not given) | 20.1% (inactive) |
| Brc1ccc(-c2nn(-c3ccccc3)cc2-c2nn[nH]n2)s1 | 88.5% (inactive) |
| C#C[C@]1(O)CC[C@H]2[C@@H]3CC=C4c5sc(-c6cccc(C)c6)nc5CC[C@]4(C)[C@H]3CC[C@@]21C | 68.2% (inactive) |
| CCCS(=O)(=O)Nc1cccc(Nc2ncnc3cc(NC(=O)CCl)ccc23)c1Cl | -27.9% (active) |
| C=CCn1c(SCC(=O)Nc2ccc(C(=O)/C=C/c3ccc(Cl)cc3)cc2)nnc1-c1ccccc1 | -78.6% (active) |
| CC(C)n1nc(-c2ccc3oc(N)nc3c2)c2c(N)ncnc21 | 7.89% (active) |
| O=C(Oc1ccccc1)c1cc(O)c(O)c(O)c1 | 58.8% (inactive) |
| COC(=O)c1ccc(-n2cc(CCCOS(=O)(=O)c3ccc(F)cc3)nn2)cc1 | 99.6% (inactive) |
| CCOC(=O)c1ccc2c(c1)[n+](=O)c(C(C)=O)c(C(F)(F)F)n2[O-] | -38.9% (active) |
| O=C(Nc1ccccc1CNc1nc(Nc2ccc(OCCN3CCCC3)cc2)ncc1Cl)NC1CCCCC1 | 90.9% (inactive) |

| SMILES | growth |
| --- | --- |
| Cc1ccc(C2(C)NC(=O)N(CC(=O)Nc3cccc(C)c3)C2=O)cc1 (stereo not given) | 96.1% (inactive) |
| CCCc1cc(CCC)n2nc(N)nc2n1 | 103% (inactive) |
| Cc1c(N2CCCCC2)[nH]c2ccccc12 | 105% (inactive) |
| CN(C)CC1C(=O)O[C@H]2[C@H]1CC/C(COC(=O)NCc1ccc(Cn3c(=O)sn(CCCI)c3=O)cc1)=C\CC[C@@]1(C)O[C@@H]21 (stereo not given in full) | -73.2% (active) |
| CC(=O)[C@H]1CC[C@]2(C)[C@@H]1CC[C@@H]1[C@@]3(C)C/C(=C/c4cccnc4)C(=O)C(C)(C)[C@@H]3CC[C@]12C | 33.2% (inactive) |
| O=C1/C(=C/c2ccc(Br)cc2)COc2ccc(O)cc21 | 16.9% (inactive) |
| Nc1ncc(-c2ccc3ncnc(N4CCc5ccc(Cl)cc54)c3c2)cn1 | -30.6% (active) |
| O=C(NS(=O)(=O)c1ccccc1)n1cc(-c2ccncc2)c(-c2cc(O)cc(Cl)c2)n1 | 91.7% (inactive) |
| O=C1OCC2=C1C(c1cccc(F)c1)c1cc3c(cc1N2CCO)CCC3 (stereo not given) | 10.5% (inactive) |
| N#CC1=C(N)Oc2c(ccc3cccnc23)C1c1ccccc1 (stereo not given) | 22.2% (inactive) |
| Clc1ccc(C2=Nn3c(nnc3-c3cc(Cl)cc(Cl)c3Cl)SC2)cc1 | 13.7% (inactive) |
| C#CCOC(=O)C(N)CSSCC(N)C(=O)O (stereo not given) | 91.8% (inactive) |
| O=C(CNc1ncco1)Nc1ccc(S(=O)(=O)c2ccc(NC(=O)CNc3ncco3)cc2)cc1 | -80.7% (active) |
| FC(F)(F)c1cccc(-c2nnn(Cc3cc(-c4cccc(Cl)c4)no3)n2)c1 | 96.7% (inactive) |
| COC(=O)c1c(C)nc(C)c2c1C(=O)C(Br)=C(NCCCCO)C2=O | 34.3% (inactive) |
| NC(=N\N=C/c1ccc(Cl)cc1Cl)/C(N)=N\N=C/c1ccc(Cl)cc1Cl | 21.9% (inactive) |
| C#CCOc1cccc(Nc2ncnc3c(NC(=O)CCl)cccc23)c1 | 2.88% (active) |
| COc1cc2cc(Oc3ccc(NC(=O)Nc4ccc(F)c(C(F)(F)F)c4)cc3)c(C)nc2cc1OCCN1CCCCC1 | -89.8% (active) |
| Cc1nc2ccccc2c(/C=C/c2ccc(Cl)cc2)c1C(=O)/C=C/c1ccccc1 | -53.4% (active) |
| CN1/C(=C/C=C/c2n(Cc3ccc4ccccc4c3)c(Cl)c(Cl)[n+]2Cc2ccc3ccccc3c2)Oc2ccccc21 | -82.2% (active) |
